Laboratory results reported in PubChem BioAssay (NCATS).
Records with an inconclusive call do not appear. Calls of active or inactive are those of the source. Unless noted, the call rests on the fitted dose curve; in most records, active means well fitted curve in either direction with a large enough effect (not every such curve was filed as active); inconclusive means small, poorly fitted or top-dose-only effect, or another doubt; inactive means flat fitted curve, though single readings scatter.

Columns and labels:
[1] = biological target: Lysosomal acid glucosylceramidase (Homo sapiens) (UniProt P04062); assay: Glucocerebrosidase-p2 (AID 348; in the data active means potency below about 10 µM; further: potency means the concentration at half of the fitted maximal effect); settings: purified GBA, blue fluorogenic substrate, 40 min
Method in brief: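 Compounds titrated from 0.6 nM upwards against 0.2 nM enzyme in pH 5.9 citric acid/KH2PO4, taurocholate, tween-20; blue fluorogenic substrate 80 uM, 40 min room temperature, stopped and read Ex 365/Em 440 for AC50.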

[2] = AP1 Signaling Pathway (AID 357); settings: ME-180 AP-1-bla reporter, EGF-induced, beta-lactamase ratio, 5 h; at 7.69 µM (top of the series) unless noted;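 further: ME-180 reporter cells stimulated with EGF at its EC50 level; on the % scale 0 is the no-effect control and ±100 the full control effect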
Method in brief: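 Read-out was the 460nm/530nm emission ratio (excitation 405nm) after CCF4 loading for 2.5 hours at room temperature. Cells carried an AP-1-driven beta-lactamase reporter, were stimulated with EC50 EGF plus compound for 5 hours, and AC50 values came from titrations.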

[3] = NFAT Signaling Pathway (AID 444); settings: Jurkat NFAT-bla M1, carbachol, beta-lactamase ratio, 5 h; at 7.69 µM (top of the series) unless noted;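 further: carbachol stimulus at about its EC50 of 1 µM final; on the % scale 0 is the no-effect control and ±100 the full control effect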
Method in brief: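 Read-out: CCF4 FRET ratio (460 nm/530 nm) after 1 h RT dye loading, used for %activity and AC50 from titration series. Cells: Jurkat NFAT-β-lactamase/M1 line, treated with compound plus 1 uM carbachol for 5 h, 37 °C.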

[4] = Stat Signaling Pathway (AID 446); settings: ME-180 (cervical carcinoma) SIE beta-lactamase reporter, IL-6 stimulated, 5 h; at 7.69 µM (top of the series) unless noted;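 further: ME-180 cervical cancer cells given 40 pM IL-6 alongside compound; SIE-controlled beta-lactamase reporter measured as 460/530 nm FRET emission ratio; on the % scale 0 is the no-effect control and ±100 the full control effect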
Method in brief: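 IL-6/STAT signaling read in ME-180 cells via an SIE beta-lactamase reporter. Stimulus was 40 pM IL-6 (its AC50) for 5 hrs, so both activation and inhibition register.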

[5] = biological target: Glucocorticoid receptor (Homo sapiens) (UniProt P04150); assay: GR-EFC Redistribution (AID 451; calls by dose curve; further: potency means the concentration at half of the fitted maximal effect); settings: CHO-K1 GR-EFC translocation, beta-gal luminescence, 2 h
Method in brief: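 Translocation of GR-ED fusion to nuclear EA restores b-gal, read by luminescence after 1 h room-temperature detection. Engineered CHO-K1 biosensor cells, 1,000/well, exposed 2 h at 37 C to titrations up to 46 uM final.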

[6] = biological target: Mitogen-activated protein kinase 10 (Mus musculus) (UniProt Q61831); assay: JNK3 AlphaScreen Assay (AID 530); settings: JNK3 lysate, c-Jun phosphorylation; series mostly up to 57.1 µM;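 further: kinase came from lysate of stimulated human HepG2 cells; signal reports phosphorylation of biotinylated GST-cJun 1-79 at Ser73 with 10 µM ATP; on the % scale 0 is the no-effect control and ±100 the full control effect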
Method in brief: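 Compound titrations were preincubated 15 minutes at room temperature with substrate, antibody and pre-activated JNK3-containing HepG2 lysate. Reactions were started with 10 uM ATP and stopped with EDTA-containing bead buffer for AlphaScreen detection.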

[7] = biological target: 3',5'-cyclic-AMP phosphodiesterase 4B (Homo sapiens) (UniProt Q07343); assay: qHTS Assay for Inhibitors of PDE-IV (AID 607; active means well fitted activation curve with a large enough effect in the main read-out, with a control signal flat, not every such curve was filed as active; further: % of control where 0% means no effect); settings: HEK293 ACTOne CNG channel cells, membrane potential fluorescence; series mostly up to 22.9 µM
Method in brief: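 Live HEK293 cells with a modified cyclic nucleotide-gated (CNG) channel report intracellular cAMP via membrane-potential dye fluorescence (ex 535/em 590 nm). Endogenous PDE-IV was targeted. Compounds were tested at up to 22.9 uM final; RO 20-1724 100 uM served as control.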

[8] = qHTS Assay for Lipid Storage Modulators (AID 1519; calls by dose curve); settings: Drosophila S3 cells, BODIPY lipid droplet/cell ratio, laser cytometry, cells loaded with oleic acid; for activity change, negative = inhibition: at 57.5 µM (top of the series)
Method in brief: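 Cells seeded at 5,000 per well were treated with compounds over a concentration series and loaded with oleic acid (400 uM, as added). Lipid droplet fluorescence (488 nm excitation, 500-530 nm channel) was read by laser-scanning cytometry and normalized to 20 uM Triacsin C.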

[9] = Primary qHTS for small molecule stabilizers of the endoplasmic reticulum resident proteome: Secreted ER Calcium Modulated Protein (SERCaMP) assay (AID 1508630; active means well fitted inhibition curve with a large enough effect; further: on the % scale 0 is the no-effect control and ±100 the full control effect); settings: SH-SY5Y GLuc-SERCaMP (Gaussia luciferase released on ER calcium loss) secretion, thapsigargin, luminescence; series mostly up to 38.4 µM
Method in brief: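 GLuc-SERCaMP-expressing SH-SY5Y cells, pretreated 16 h with compound, are challenged with thapsigargin to empty ER calcium stores; after 4 h, coelenterazine is added directly to the medium and luminescence is imaged.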

[10] = measured here: cell count channel max response
[11] = measured here: lipid channel max response

Chain of Lysosomal acid glucosylceramidase (Homo sapiens) (P04062 whole entry, looked up): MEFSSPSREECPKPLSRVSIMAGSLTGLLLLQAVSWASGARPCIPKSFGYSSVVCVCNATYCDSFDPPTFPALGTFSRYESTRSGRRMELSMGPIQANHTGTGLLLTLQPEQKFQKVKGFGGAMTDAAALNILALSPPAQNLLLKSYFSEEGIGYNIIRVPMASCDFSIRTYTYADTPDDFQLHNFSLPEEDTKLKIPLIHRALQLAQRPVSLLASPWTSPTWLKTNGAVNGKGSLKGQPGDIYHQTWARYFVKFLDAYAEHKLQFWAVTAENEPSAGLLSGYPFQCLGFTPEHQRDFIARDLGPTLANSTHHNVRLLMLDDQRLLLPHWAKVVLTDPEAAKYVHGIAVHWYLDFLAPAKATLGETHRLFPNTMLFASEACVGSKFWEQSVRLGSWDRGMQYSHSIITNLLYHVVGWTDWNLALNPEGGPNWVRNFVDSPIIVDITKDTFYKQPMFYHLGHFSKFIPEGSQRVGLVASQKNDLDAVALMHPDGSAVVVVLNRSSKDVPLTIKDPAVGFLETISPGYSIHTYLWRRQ
Chain of Glucocorticoid receptor (Homo sapiens) (P04150 whole entry, looked up, the tested form may be a part): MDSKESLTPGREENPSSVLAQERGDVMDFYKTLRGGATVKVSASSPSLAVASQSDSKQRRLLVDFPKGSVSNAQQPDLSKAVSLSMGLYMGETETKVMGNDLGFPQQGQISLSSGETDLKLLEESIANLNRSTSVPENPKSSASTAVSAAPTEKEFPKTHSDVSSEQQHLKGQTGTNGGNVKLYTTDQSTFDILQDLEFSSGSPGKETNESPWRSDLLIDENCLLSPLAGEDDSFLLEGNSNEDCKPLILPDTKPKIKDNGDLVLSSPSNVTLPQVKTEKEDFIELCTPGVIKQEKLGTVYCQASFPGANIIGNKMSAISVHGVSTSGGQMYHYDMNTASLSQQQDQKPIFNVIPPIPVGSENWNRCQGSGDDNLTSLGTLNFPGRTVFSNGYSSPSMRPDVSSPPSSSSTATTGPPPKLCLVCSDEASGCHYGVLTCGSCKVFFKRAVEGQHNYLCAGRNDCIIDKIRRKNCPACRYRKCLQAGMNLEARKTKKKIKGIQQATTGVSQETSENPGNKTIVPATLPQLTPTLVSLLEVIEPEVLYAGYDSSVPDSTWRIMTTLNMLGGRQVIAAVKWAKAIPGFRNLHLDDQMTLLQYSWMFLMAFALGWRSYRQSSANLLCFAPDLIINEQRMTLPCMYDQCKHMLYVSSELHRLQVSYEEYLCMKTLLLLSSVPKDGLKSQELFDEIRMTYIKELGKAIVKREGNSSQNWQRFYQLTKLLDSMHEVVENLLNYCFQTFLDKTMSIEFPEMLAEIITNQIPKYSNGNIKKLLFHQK
Chain of 3',5'-cyclic-AMP phosphodiesterase 4B (Homo sapiens) (Q07343 whole entry, looked up): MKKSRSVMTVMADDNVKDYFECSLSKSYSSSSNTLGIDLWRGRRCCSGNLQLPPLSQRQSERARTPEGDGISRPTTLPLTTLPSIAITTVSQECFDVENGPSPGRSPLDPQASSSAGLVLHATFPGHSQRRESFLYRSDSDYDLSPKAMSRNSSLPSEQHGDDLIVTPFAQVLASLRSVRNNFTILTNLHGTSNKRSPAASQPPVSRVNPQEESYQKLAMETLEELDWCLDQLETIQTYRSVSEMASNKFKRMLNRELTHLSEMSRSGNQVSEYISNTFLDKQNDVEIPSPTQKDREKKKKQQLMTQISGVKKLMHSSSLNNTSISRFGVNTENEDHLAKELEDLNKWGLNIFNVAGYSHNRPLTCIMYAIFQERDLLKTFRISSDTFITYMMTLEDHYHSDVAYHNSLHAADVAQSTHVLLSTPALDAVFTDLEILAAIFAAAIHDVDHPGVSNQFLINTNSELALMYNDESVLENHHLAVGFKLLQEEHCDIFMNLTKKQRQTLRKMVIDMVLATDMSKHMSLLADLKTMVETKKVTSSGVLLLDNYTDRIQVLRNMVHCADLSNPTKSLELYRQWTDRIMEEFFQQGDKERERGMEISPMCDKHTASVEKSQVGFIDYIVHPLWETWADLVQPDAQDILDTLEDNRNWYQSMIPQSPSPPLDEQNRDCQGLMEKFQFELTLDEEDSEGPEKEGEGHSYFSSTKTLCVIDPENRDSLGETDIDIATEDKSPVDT

CC(=O)N1CCC2(CC1)CN(c1cccc(-c3ccccc3)c1)C2
17.4%: max response [8, 11]
6.96%: max response [8, 10]
inactive: Potency [1] > 11.4 µM | activity change, negative = inhibition [2] -4.65% | activity change, negative = inhibition [3] 16.1% | activity, negative = inhibition [4] 1.02% | Potency [5] > 46 µM | Potency [6] | Potency [7] | activity change, negative = inhibition [8] 6.04% | outcome [9]

N#Cc1ccc(CN2CC[C@@]3(CCCN(C(=O)c4ccncc4)C3)C2)cc1
26%: max response [8, 11]
inactive: Potency [1] > 11.4 µM | activity change, negative = inhibition [2] -10.1% | activity change, negative = inhibition [3] -7.12% | activity, negative = inhibition [4] 8.24% | Potency [5] > 46 µM | Potency [6] | Potency [7] | activity change, negative = inhibition [8] 4.36% | outcome [9]
17.6%: max response [8, 10]

CC(=O)N1CCC2(CCCN(C(=O)Nc3cccc(C#N)c3)C2)CC1
15.6%: max response [8, 11]
12.8%: max response [8, 10]
inactive: Potency [1] > 11.4 µM | activity change, negative = inhibition [2] -1.46% | activity change, negative = inhibition [3] -5.5% | activity, negative = inhibition [4] 4.81% | Potency [5] > 46 µM | Potency [6] | Potency [7] | activity change, negative = inhibition [8] 0.477% | outcome [9]

O=C(c1cccc(F)c1)N1CCC[C@@]2(CCN(c3ccccn3)C2)C1
inactive: Potency [1] > 11.4 µM | activity change, negative = inhibition [2] -17% | activity change, negative = inhibition [3] -7.81% | activity, negative = inhibition [4] -6.48% | Potency [5] > 46 µM | Potency [6] | Potency [7] | activity change, negative = inhibition [8] 6.88% | outcome [9]
23.1%: max response [8, 11]
12.7%: max response [8, 10]

O=C(Nc1cccc(F)c1)N1CC2(CCN(C(=O)c3cccc(F)c3)CC2)C1
1.76%: max response [8, 10]
6.4%: max response [8, 11]
inactive: Potency [1] > 11.4 µM | activity change, negative = inhibition [2] -21.6% | activity change, negative = inhibition [3] 22.7% | activity, negative = inhibition [4] -4.12% | Potency [5] > 46 µM | Potency [6] | Potency [7] | activity change, negative = inhibition [8] 1.48% | outcome [9]

CC(C)NC(=O)N1CC2(CCN(C(=O)c3cccn3C)CC2)C1
inactive: Potency [1] > 11.4 µM | activity change, negative = inhibition [2] -10.8% | activity change, negative = inhibition [3] -17.2% | activity, negative = inhibition [4] 4.27% | Potency [5] > 46 µM | Potency [6] | Potency [7] | activity change, negative = inhibition [8] 2.27% | outcome [9]
15.6%: max response [8, 11]
10.2%: max response [8, 10]

COCC(=O)N1CCC[C@@]2(CCN(c3ccccc3)C2)C1
17.9%: max response [8, 10]
inactive: Potency [1] > 11.4 µM | activity change, negative = inhibition [2] -8.85% | activity change, negative = inhibition [3] -13.7% | activity, negative = inhibition [4] 8.14% | Potency [5] > 46 µM | Potency [6] | Potency [7] | activity change, negative = inhibition [8] -2.7% | outcome [9]
18%: max response [8, 11]

COc1ccc(C(=O)N2CCC[C@@]3(CCN(Cc4ccncc4)C3)C2)cc1
25.6%: max response [8, 11]
inactive: Potency [1] > 11.4 µM | activity change, negative = inhibition [2] -9.73% | activity change, negative = inhibition [3] 4.96% | activity, negative = inhibition [4] 2.52% | Potency [5] > 46 µM | Potency [6] | Potency [7] | activity change, negative = inhibition [8] 5.81% | outcome [9]
16.4%: max response [8, 10]
